Potency data for 37 compounds are collected here from PubChem BioAssay AID493192 (National Center for Advancing Translational Sciences (NCATS), 2011).

Results filed as inconclusive are left out. A call without a number means that no potency is given here. Active and inactive are the calls of the source. Calls come from the whole dose curve; as a rule, active = well fitted activation curve with a large enough effect; inconclusive = small, poorly fitted or top-dose-only effect; inactive = no such curve, though single readings can be large or run the other way.
Potency is the fitted concentration of half-maximal effect.

The assay is described as follows: qHTS Assay for Identifying a Potential Treatment of Ataxia-Telangiectasia: Hit Validation.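 Note: phospho-KAP1 level by AlphaLISA as a proxy for ATM-like kinase activity.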 Particulars: Ataxia-telangiectasia cell-based hit validation qHTS, in ATM-null A-T patient fibroblasts; series mostly up to 76.9 µM. The procedure, abridged:
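KAP-1 phosphorylation was read by AlphaLISA as a measure of ATM-like activity in ATM-null F2112 fibroblasts. Compounds spanned up to 76.7 uM final, with 60 min exposure at 37C and a 6 hr detection incubation at 25C.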
As for `N=c1ccn(Cc2ccc([N+](=O)[O-])cc2)cc1`, the Potency entry was “inactive”. On to `O=C(O)c1ccc(/C=C/c2nc3ccccc3c(=O)[nH]2)cc1`, for which the Potency result is “inactive”.

On to `COC(=O)c1ccncc1C(=O)Nc1ccc(Oc2ncc(C(F)(F)F)cc2Cl)cc1`, for which the Potency result was “inactive”.

As to `COc1ccc(C2(C)CC(C)(C)Nc3ccccc32)cc1` (configuration not stated), the Potency entry was “inactive”. For `COc1ccc(-c2nn(C)c(=O)[nH]2)cc1` the value was “inactive”; for `C/C=C\C=C/C(=O)Nc1cccc(C2=NOC3(C2)C[C@@H](C(N)=O)N(C(=O)COc2ccc(Cl)cc2)C3)c1` (some centres not stated), “inactive”. To `Cc1ccc2c(c1)sc(=NC(=O)C1CC1)n2C` belongs 18.4 µM (active); to `CCOc1ccccc1CNC(=O)Cn1c(=O)oc2ccccc21`, 23.2 µM (active); to `CCc1ccc(NC(=O)N[C@H](C(=O)O)C(C)CC)cc1` (some centres not stated), “inactive”. For `O=C(CCCn1nnnc1CN1CCOCC1)N1CCC(c2ccc(F)cc2)C1` (configuration not stated) the value was “inactive”; for `COc1ccc(CCn2c(S)nc3ccccc3c2=O)cc1`, 26 µM (active). As to `CC(C)(C=O)C1=CC(=O)c2ccccc2C1=O`, the Potency is 20.7 µM (active). To `CCN1CCN(CC(=O)Nc2ccc(C(C)=O)cc2)CC1` belongs 26 µM (active); to `COc1cc(/C=C2\CCOC2=O)cc(OC)c1OC`, “inactive”. To `Cc1ccc(C(=O)Nc2sc3c(c2C(=O)O)CCCCC3)o1` belongs “inactive”; to `CCOC(=O)CNS(=O)(=O)Cc1ccccc1`, “inactive”; to `CC(C)CN(CC(C)C)C(=O)c1cc2c(=O)n3ccccc3nc2s1`, “inactive”. For `O=C(CCC(=O)c1ccc(F)cc1)Nc1cccc(Br)c1` the value was “inactive”.

Regarding `Cc1cccc(C)c1NC(=O)COC(=O)c1cc(=O)c2ccccc2o1`, the Potency entry was “inactive”. Regarding `COc1ccc(C(CNC(=O)C(Cc2ccccc2)NC(N)=O)N(C)C)cc1` (configuration not stated), the Potency result was “inactive”. As to `CC(C)(C)NC(=O)c1cccc2c1-c1ccccc1C2=O`, the Potency entry is “inactive”.

In the case of `COc1ccc(NCc2cc(=O)oc3cc(NC(C)=O)ccc23)cc1`, the Potency result was “inactive”.

In the case of `COc1cccc(/C=N/NC(=O)c2cc3cc([N+](=O)[O-])ccc3s2)c1O`, the Potency was 51.9 µM (active).

Take `Nc1ccc2ncccc2c1`: the Potency result is “inactive”. In the case of `COc1ccc(OC)c(C2CC(c3ccccc3)=NN2C(=S)Nc2ccccc2)c1` (configuration not stated), the Potency entry is “inactive”.

Regarding `CC(C)(C)C1CCC2(CC1)SCC(=O)N2c1ccccc1` (configuration not stated), the Potency result was “inactive”. For `C=CCN1C(=O)/C(=C/C(=O)OC)S/C1=N\NC(=O)c1ccccc1` the value was “inactive”; for `CCn1nc(C)c(/C=N/NC(=O)Cn2cncn2)c1C`, “inactive”; for `COc1ccc(N(C)S(=O)(=O)c2cccc(C(=O)OCC(=O)NCc3ccccc3OC)c2)cc1`, “inactive”.

Take `COc1ccc(Cl)cc1NC(=O)C[n+]1cccc(C)c1`: the Potency result is “inactive”. As for `CC1=NOC2(C1)N(C)c1ccccc1C2(C)C` (configuration not stated), the Potency entry is “inactive”. `NC(=O)C1CCN(Cc2nc3cc(C(F)(F)F)ccc3c(=O)[nH]2)CC1`: the Potency result is “inactive”.

With `CN(C)c1cc(Nc2ccc(O)cc2)c([N+](=O)[O-])c2nonc12`, the Potency entry is “inactive”.

As to `CCCc1nn(C)c(C(=O)Nc2ccc(C(C)(C)C)cc2)c1Cl`, the Potency result is “inactive”. Consider `Clc1cccc(Cl)c1CSc1nnc(-c2ccncc2)s1`, for which the Potency entry was “inactive”. For `O=C(c1nn2c(C(F)(F)F)cc(-c3ccc(F)cc3)nc2c1Cl)N1CCOCC1`, the Potency entry is “inactive”. Turning to `CN(CCc1ccccn1)C(=O)c1cc(COc2ccc(F)cc2F)on1`, the Potency result is “inactive”.
